Assay results: PubChem BioAssay AID1159580 (chemical genetic matrix, 2015)
“And” between values parts separate entries of the source, which are not always exact repeats. Equal entries are not always repeated. Out of some 5,500 compounds screened, about 2,000 (36%) were called active. About 18% were inconclusive and are not listed. No stated cut-off is given here; in the data, active means normalized growth mostly below about 0.91 (no sharp cut-off); inconclusive means no clear call, values can overlap the other calls; inactive means mostly above about 0.92. The list shows a part of the results.

Test: chemical genetic growth profiling, strain panel (AID 1159580);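 further: tested at 20 µM; growth read once vehicle control cultures reached saturation at 30 °C; 1 = growth at the plate median or of vehicle wells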
Settings: S. cerevisiae deletion strains, growth OD

Measured: normalized growth

O=C1NCC2(CCN(CCc3ccccc3)CC2)O1
inactive: locus YAL013W, strain DEP1, stronger effect = lower value 1.02 | locus YAL021C, strain ccr4, stronger effect = lower value 0.973 | locus YAL026C, strain drs2, stronger effect = lower value 0.99 | locus YAL030W, strain snc1, stronger effect = lower value 1 | locus YAL040C, strain CLN3, stronger effect = lower value 1 | locus YBL061C, strain skt5, stronger effect = lower value 0.983 | locus YBR009C, strain hhf1, stronger effect = lower value 0.992 | locus YBR021W, strain FUR4, stronger effect = lower value 1.01 | locus YBR023C, strain chs3, stronger effect = lower value 0.993 | locus YBR171W, strain sec66, stronger effect = lower value 0.99 | locus YBR229C, strain ROT2, stronger effect = lower value 1.01 | locus YBR231C, strain swc5, stronger effect = lower value 0.985 | locus YBR279W, strain paf1, stronger effect = lower value 1.01 | locus YCL011C, strain gbp2, stronger effect = lower value 1.01 | locus YCL016C, strain dcc1, stronger effect = lower value 1.02 | locus YCL029C, strain bik1, stronger effect = lower value 1 | locus YCL061C, strain MRC1 (second series), stronger effect = lower value 1.01 | locus YCL069W, strain vba3, stronger effect = lower value 0.982 | locus YCR088W, strain abp1, stronger effect = lower value 1.01 | locus YDL005C, strain med2, stronger effect = lower value 0.987 | locus YDL035C, strain GPR1, stronger effect = lower value 1.01 | locus YDL040C, strain nat1, stronger effect = lower value 0.996 | locus YDL074C, strain BRE1, stronger effect = lower value 1.02 | locus YDL101C, strain DUN1, stronger effect = lower value 1.02 | locus YDL134C, strain PPH21, stronger effect = lower value 1 | locus YDL185W, strain tfp1, stronger effect = lower value 1.01 | locus YDL192W, strain arf1, stronger effect = lower value 1.01 | locus YDR001C, strain nth1, stronger effect = lower value 0.99 | locus YDR069C, strain doa4, stronger effect = lower value 0.983 | locus YDR101C, strain arx1, stronger effect = lower value 0.994 | locus YDR137W, strain rgp1, stronger effect = lower value 0.989 | locus YDR150W, strain NUM1, stronger effect = lower value 1 | locus YDR159W, strain sac3, stronger effect = lower value 0.989 | locus YDR162C, strain NBP2, stronger effect = lower value 1.01 | locus YDR195W, strain ref2 0.973 | locus YDR297W, strain sur2, stronger effect = lower value 1 | locus YDR318W, strain mcm21, stronger effect = lower value 1.01 | locus YDR334W, strain swr1, stronger effect = lower value 0.983 | locus YDR335W, strain msn5, stronger effect = lower value 0.971 | locus YDR363W, strain ESC2, stronger effect = lower value 1 | locus YDR388W, stronger effect = lower value 1 | locus YDR392W, strain spt3, stronger effect = lower value 1.02 | locus YDR502C, strain sam2, stronger effect = lower value 0.995 | locus YEL003W, strain gim4, stronger effect = lower value 0.99 | locus YEL037C, strain rad23, stronger effect = lower value 0.982 | locus YEL061C, strain CIN8 (second series), stronger effect = lower value 0.978 | locus YEL061C, strain CIN8, stronger effect = lower value 1 | locus YER002W, strain NOP16, stronger effect = lower value 1.01 | locus YER015W, strain faa2, stronger effect = lower value 1 | locus YER016W, strain bim1, stronger effect = lower value 1.01 | locus YER110C, stronger effect = lower value 1 | locus YER111C, strain swi4, stronger effect = lower value 0.992 | locus YER155C, strain BEM2 (second series), stronger effect = lower value 0.996 | locus YER155C, strain BEM2, stronger effect = lower value 1 | locus YER167W, strain BCK2, stronger effect = lower value 1 | locus YFR010W, strain ubp6, stronger effect = lower value 0.965 | locus YGL078C, strain dbp3, stronger effect = lower value 0.994 | locus YGL086W, strain mad1, stronger effect = lower value 0.993 | locus YGL167C, strain pmr1, stronger effect = lower value 0.982 | locus YGL173C, strain kem1, stronger effect = lower value 0.979 | locus YGL227W, strain vid30, stronger effect = lower value 1 | locus YGL240W, strain doc1, stronger effect = lower value 0.969 | locus YGL248W, strain PDE1, stronger effect = lower value 1.01 | locus YGL253W, strain hxk2, stronger effect = lower value 0.982 | locus YGR078C, strain PAC10, stronger effect = lower value 1.01 and 1.02 | locus YGR135W, strain pre9, stronger effect = lower value 0.999 | locus YGR229C, strain SMI1, stronger effect = lower value 1 | locus YGR252W, strain gcn5, stronger effect = lower value 0.944 | locus YHR013C, strain ard1, stronger effect = lower value 0.974 | locus YHR027C, strain rpn1, stronger effect = lower value 1 | locus YHR030C, strain SLT2, stronger effect = lower value 1.01 and 0.988 | locus YHR079C, strain IRE1 (second series), stronger effect = lower value 1.01 | locus YHR079C, strain IRE1, stronger effect = lower value 0.979 | locus YHR094C, strain hxt1, stronger effect = lower value 1 | locus YHR129C, strain ARP1, stronger effect = lower value 1.02 | locus YHR142W, strain chs7, stronger effect = lower value 0.966 | locus YHR200W, strain rpn10, stronger effect = lower value 0.994 | locus YIL066C, strain RNR3, stronger effect = lower value 1.01 | locus YIL073C, strain SPO22, stronger effect = lower value 1.01 | locus YIL125W, strain kgd1, stronger effect = lower value 0.998 | locus YIR030C, strain dcg1, stronger effect = lower value 0.994 | locus YJL092W, strain hpr5, stronger effect = lower value 0.997 | locus YJL095W, strain BCK1 (second series), stronger effect = lower value 0.993 | locus YJL095W, strain BCK1, stronger effect = lower value 1.04 and 0.982 | locus YJL115W, strain asf1, stronger effect = lower value 0.976 | locus YJL129C, strain trk1, stronger effect = lower value 0.967 | locus YJL134W, strain LCB3, stronger effect = lower value 1.01 | locus YJL154C, strain vps35, stronger effect = lower value 1 | locus YJL164C, strain tpk1, stronger effect = lower value 1.01 | locus YJL166W, strain qcr8, stronger effect = lower value 0.997 | locus YJL168C, strain set2, stronger effect = lower value 1.01 | locus YJL187C, strain SWE1 (second series), stronger effect = lower value 1.02 | locus YJR043C, strain POL32, stronger effect = lower value 1.02 | locus YJR066W, strain TOR1, stronger effect = lower value 0.913 | locus YJR075W, strain HOC1, stronger effect = lower value 1 and 0.995
